Results as given in PubChem BioAssay.

assay: basal RPMI8226 viability, no added stimulus, profiling panel, cell-based, calcein-AM fluorescence, 48 h, PK04 Diversity Set (AID 1166); details: RPMI8226 myeloma viability, higher = more signal;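 also: cells grown under basal conditions without added stimulus; test concentration not given here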

| Compound | z-score |
| --- | --- |
| COCCOC(=O)N1C(=O)[C@@]2(c3ccccc31)[C@H](C(=O)N1CCN(c3ncccn3)CC1)[C@H]1C(=O)O[C@H](c3ccccc3)[C@H](c3ccccc3)N1[C@@H]2c1ccccc1OCCO | -0.203 |
| Cc1ccc(C(C)CC(O)C2C=CC3C(=O)N(C)C(=O)C3N2Nc2ccccc2)o1 (stereo not given) | 0.0166 |
| CC1CC/C=C\[C@H]2OC34C=CCN(CCN5CCOCC5)C(=O)[C@H]3N(CCCO)C(=O)[C@@H]4C2C(=O)O1 (stereo not given in full) | 0.42 |
| CCCNC(=O)[C@@]1(c2ccc([N+](=O)[O-])cc2)CC(=O)N(C(C)C)[C@@H]1c1ccc(CO)cc1 | 0.11 |
| C=C(COC)/C(=C/C[C@H](OC(C)=O)c1ccccc1OCCO)c1cc(C(=O)OC)ccc1OC | -1.74 |
| CC(C)C(=C=CC[C@H](O)c1ccccc1OCCO)C[C@H](O)COCc1ccccc1 | -1.15 |
| CCCC[C@H]1OB(O)C[C@H]2C1=C(COc1ccccc1)C[C@H]1C(=O)C=CC(=O)[C@H]12 | -3.25 |
| Cc1ccc(N2C(=O)c3ccccc3[C@](C)(C(=O)NCCCN(C)C)[C@@H]2c2ccc(CO)cc2)nc1 | -0.444 |
| CCCCC(O)C1C=CC2C(=O)N(c3ccccc3)C(=O)C2N1Nc1ccc([N+](=O)[O-])cc1 (stereo not given) | -0.438 |
| C=CCC(OC(C)=O)[C@@H]1[C@@H](N(Cc2ccc(-c3cccc(C(F)(F)F)c3)o2)C(=O)c2ccc(-c3ccccc3)cc2)c2cc(OCCCO)ccc2N1C(=O)c1ccc2ccccc2c1 (stereo not given in full) | -0.164 |
| C=C(CCCC)/C(=C/C[C@H](OC(C)=O)c1cccc(OCCO)c1)c1cnc2ccccc2c1 | -1.26 |
| OCCCC1=CC(c2ccc(CN3CCCC3)cc2)N(Cc2cccc(OC(F)(F)F)c2)CC1 (stereo not given) | -3.83 |
| C=C(COC)C(=O)CC[C@H](OC(=O)c1cccnc1)c1ccc(OCCO)cc1 | -0.418 |
| COc1ccc(C(O)C2C=CC3C(=O)N(c4ccccc4)C(=O)C3N2Nc2ccc(C#N)cc2)cc1OCc1ccccc1 (stereo not given) | -0.692 |
| C=CCNC(=O)[C@H]1[C@@H]2C(=O)O[C@@H](c3ccccc3)[C@@H](c3ccccc3)N2[C@@H](c2ccc(OCCO)cc2)[C@]12C(=O)Nc1ccc(C#CC3(O)CCCCCC3)cc12 | -1.41 |
| CC[C@@H]1C=C(C(=O)O)[C@H](c2ccc(OC)cc2)N1S(=O)(=O)c1ccc(C)cc1 | -0.23 |
| O=C1C2C=CC(C(O)C3CCCCC3)N(n3cnnc3)C2C(=O)N1Cc1ccccc1 (stereo not given) | -0.441 |
| [N-]=[N+]=NCc1ccccc1[C@@H]1OC(c2ccc(OCCCO)cc2)=N[C@]1(Cc1ccccc1N=[N+]=[N-])C(=O)O | -3.36 |
| COC(=O)c1cccc([C@H]2OC(=CC(=O)OC(C)C)C[C@@H](c3cccc(C(=O)OC)c3)O2)c1 | -1.64 |
| CN(C)CCCNC(=O)[C@@]1(Cc2ccccc2I)c2ccccc2C(=O)N(C2CCCCC2)[C@H]1c1ccc(CO)cc1 | -4.34 |
| O=C1NC(=O)C2C1C=CC(C(O)c1ccc(B(O)O)cc1)N2Nc1ccc(Cl)cc1Cl (stereo not given) | -1.58 |
| COC(=O)[C@@]1(Cc2ccccc2)[C@H]2c3cc(C(=O)N(C)C)n(CCO)c3C[C@H]2CN1C(=O)c1ccccc1 | -1.99 |
| C=C(CCCC)C(=O)CC[C@H](OC(=O)c1ccccc1-c1ccccc1C(=O)O)c1ccc(OCCO)cc1 | -3.37 |
| O=C1OCCC=C[C@H]2OC34C=CCN(c5ccc6ccccc6c5)C(=O)[C@H]3N(CCO)C(=O)[C@@H]4C12 (stereo not given in full) | 0.037 |
| COc1cc(CO)cc(I)c1O[C@H]1C=C(C(=O)NCCO)C[C@@H]2O[C@H]12 | -3.2 |
| COCCOC(=O)N1C(=O)[C@@]2(c3cc(C#CCC(C(=O)OC)C(=O)OC)ccc31)[C@H](C(=O)Nc1nc3ccccc3s1)[C@H]1C(=O)O[C@H](c3ccccc3)[C@H](c3ccccc3)N1[C@@H]2c1ccc(OCCO)cc1 | 0.427 |
| CC(C)C[C@H]1NC(=O)C([C@@H](C)OCc2ccccc2)NC(=O)[C@@]23C(=O)N[C@@H](Cc4ccccc4)C2[C@H](C)[C@@]2(C)O[C@H]2C3/C=C/C/C=C\CNC1=O (stereo not given in full) | -1.53 |
| C=C(COC)/C(=C/C[C@@H](OC(C)=O)c1ccccc1OCCO)c1cnc2ccccc2c1 | -1.14 |
| COc1ccc([Si](C)(C)[C@@H]2[C@@H](CC(=O)N3CCC[C@H]3CO)O[C@]3(C(=O)N(Cc4ccc(N5CCOC5=O)cc4)c4ccccc43)[C@H]2C)cc1 | -4.54 |
| COC(=O)[C@@]1(Cc2ccccc2)[C@H]2c3cc(C(=O)N(C)C)n(CCSC(=N)N)c3C[C@H]2CN1C(=O)c1ccccc1 | -1.07 |
